According to PubChem BioAssay AID1159580 (chemical genetic matrix, 2015):
Hit rate of the full screen: of about 5,500 compounds, about 2,000 (36%) were called active. About 18% were inconclusive and are not listed. Rule as the data show it: active = normalized growth mostly below about 0.91 (no sharp cut-off); inconclusive = no clear call, values can overlap the other calls; inactive = mostly above about 0.92. The list shows a part of the results.

Experiment: chemical genetic growth profiling, strain panel (AID 1159580);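 also: tested at 20 µM; growth read once vehicle control cultures reached saturation at 30 °C; 1 = growth at the plate median or of vehicle wells; lower values mean less growth of the strain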
Conditions: S. cerevisiae deletion strains, growth OD
[1] = locus YAR019C, strain CDC15, active compounds read low
[2] = locus YBL105C, strain PKC1, active compounds read low
[3] = locus YBR135W, strain CKS1, active compounds read low
[4] = locus YBR136W, strain MEC1, active compounds read low
[5] = locus YBR160W, strain CDC28, active compounds read low
[6] = locus YDL017W, strain CDC7, active compounds read low
[7] = locus YDL028C, strain MPS1, active compounds read low
[8] = locus YDL101C, strain DUN1, active compounds read low
[9] = locus YDL108W, strain KIN28, active compounds read low
[10] = locus YDL132W, strain cdc53, active compounds read low
[11] = locus YDL214C, strain PRR2, active compounds read low
[12] = locus YDR052C, strain DBF4, active compounds read low
[13] = locus YDR054C, strain cdc34, active compounds read low
[14] = locus YDR226W, strain ADK1, active compounds read low
[15] = locus YDR477W, strain SNF1, active compounds read low
[16] = locus YER123W, strain YCK3, active compounds read low
[17] = locus YER133W, strain GLC7, active compounds read low
[18] = locus YFL009W, strain cdc4, active compounds read low
[19] = locus YFL029C, strain CAK1, active compounds read low
[20] = locus YFR003C, strain YPI1, active compounds read low
[21] = locus YFR019W, strain FAB1, active compounds read low
[22] = locus YFR028C, strain CDC14, active compounds read low
[23] = locus YGR040W, strain KSS1, active compounds read low
[24] = locus YGR052W, strain FMP48, active compounds read low
[25] = locus YGR092W, strain DBF2, active compounds read low
[26] = locus YHR030C, strain SLT2, active compounds read low
[27] = locus YHR079C, strain IRE1, active compounds read low
[28] = locus YHR082C, strain KSP1, active compounds read low
[29] = locus YHR205W, strain SCH9, active compounds read low
[30] = locus YIL147C, strain SLN1, active compounds read low
[31] = locus YJL095W, strain BCK1, active compounds read low
[32] = locus YJL128C, strain PBS2, active compounds read low
[33] = locus YJL157C, strain FAR1, active compounds read low
[34] = locus YJR016C, strain ILV3, active compounds read low
[35] = locus YJR066W, strain TOR1 (second series), active compounds read low
[36] = locus YJR066W, strain TOR1, active compounds read low
[37] = locus YKL048C, strain ELM1, active compounds read low
[38] = locus YKL067W, strain YNK1, active compounds read low
[39] = locus YKL101W, strain HSL1, active compounds read low
[40] = locus YKL193C, strain SDS22, active compounds read low
[41] = locus YKL203C, strain TOR2, active compounds read low
[42] = locus YLR113W, strain HOG1, active compounds read low
[43] = locus YLR133W, strain CKI1, active compounds read low
[44] = locus YLR403W, strain SFP1, active compounds read low
[45] = locus YML070W, strain DAK1, active compounds read low
[46] = locus YMR001C, strain CDC5, active compounds read low
[47] = locus YMR205C, strain PFK2 (second series), active compounds read low
[48] = locus YMR277W, strain FCP1, active compounds read low
[49] = locus YNL006W, strain LST8, active compounds read low
[50] = locus YNL020C, strain ARK1, active compounds read low
[51] = locus YNL161W, strain CBK1, active compounds read low
[52] = locus YNL183C, strain NPR1, active compounds read low
[53] = locus YNL207W, strain RIO2, active compounds read low
[54] = locus YNL222W, strain SSU72, active compounds read low
[55] = locus YNL307C, strain MCK1 (second series), active compounds read low
[56] = locus YOL078W, strain AVO1, active compounds read low
[57] = locus YOL136C, strain PFK27, active compounds read low
[58] = locus YOR061W, strain CKA2, active compounds read low
[59] = locus YOR119C, strain RIO1, active compounds read low
[60] = locus YOR231W, strain MKK1, active compounds read low
[61] = locus YOR329C, strain SCD5, active compounds read low
[62] = locus YPL031C, strain PHO85, active compounds read low
[63] = locus YPL153C, strain RAD53, active compounds read low
[64] = locus YPL204W, strain HRR25, active compounds read low
[65] = locus YPL209C, strain IPL1, active compounds read low
[66] = locus YPL256C, strain CLN2, active compounds read low
[67] = locus YPR025C, strain CCL1, active compounds read low
[68] = locus YPR106W, strain ISR1, active compounds read low
[69] = locus YPR111W, strain DBF20, active compounds read low
[70] = strain NNK1, active compounds read low
[71] = strain TSCII, active compounds read low

Measured: normalized growth

O=C(c1cccs1)N(Cc1cccnc1)Cc1ccc(Cl)cc1Cl
inactive: [1] 0.979 | [2] 0.966 | [3] 0.961 | [4] 0.955 | [5] 0.964 | [6] 0.968 | [7] 0.961 | [8] 0.97 | [9] 0.96 | [10] 0.96 | [11] 0.94 | [12] 0.96 | [13] 0.968 | [14] 0.96 | [15] 0.934 | [16] 0.887 | [17] 0.946 | [18] 0.96 | [19] 0.97 | [20] 0.966 | [21] 0.918 | [22] 0.965 | [23] 0.92 | [24] 1.01 | [25] 0.984 | [27] 1.21 | [28] 1.07 | [29] 0.971 | [30] 0.964 | [31] 1.04 | [32] 0.939 | [33] 0.95 | [34] 0.971 | [35] 0.941 | [36] 1.1 | [37] 0.963 | [38] 0.938 | [39] 0.929 | [40] 0.969 | [41] 1.02 | [42] 1 | [43] 0.945 | [44] 0.965 | [45] 0.929 | [46] 0.966 | [47] 0.944 | [48] 0.974 | [49] 0.967 | [50] 0.947 | [51] 0.968 | [52] 1.04 | [53] 0.969 | [54] 0.957 | [55] 0.955 | [56] 0.962 | [57] 0.906 | [58] 0.929 | [59] 0.978 | [60] 0.997 | [61] 0.972 | [62] 0.927 | [63] 0.937 | [64] 0.902 | [65] 0.969 | [67] 0.965 | [68] 0.969 | [69] 0.955 | [70] 0.975 | [71] 0.966
active: [26] 1.22 [resistant] | [66] 1.15 [resistant]

CC(C)(C)C(=O)N(Cc1cccnc1)Cc1ccc(Cl)cc1Cl
inactive: [1] 0.998 | [2] 0.988 | [3] 1 | [4] 0.986 | [5] 0.995 | [6] 0.992 | [7] 0.992 | [8] 0.985 | [9] 0.982 | [10] 0.997 | [11] 0.914 | [12] 0.993 | [13] 0.991 | [14] 1 | [15] 0.948 | [16] 0.842 | [17] 0.948 | [18] 0.998 | [19] 0.996 | [20] 0.993 | [21] 0.9 | [22] 1 | [23] 0.928 | [24] 1.01 | [25] 0.936 | [26] 1.07 | [27] 1.01 | [28] 1.02 | [29] 0.935 | [30] 0.983 | [31] 1.04 | [32] 0.96 | [33] 0.909 | [34] 0.998 | [35] 0.909 | [36] 0.995 | [37] 0.973 | [38] 0.938 | [39] 0.943 | [40] 0.995 | [41] 0.99 | [42] 1.02 | [43] 0.952 | [44] 0.913 | [45] 0.907 | [46] 0.995 | [47] 0.936 | [48] 0.996 | [49] 1 | [50] 0.934 | [51] 0.997 | [52] 1.02 | [53] 1 | [54] 0.993 | [55] 0.963 | [56] 1 | [57] 0.919 | [58] 0.906 | [59] 0.988 | [60] 1.02 | [61] 0.996 | [62] 0.925 | [63] 0.917 | [64] 0.927 | [65] 0.989 | [66] 1.02 | [67] 0.995 | [68] 0.992 | [69] 0.997 | [70] 0.993 | [71] 0.996
